Compound activity: PubChem BioAssay, several laboratories
AHR act: human AHR activation; P35869; AHR-responsive luciferase reporter cells, luminescence; activation, % at 5 µM; 320,000 compounds, 2.5% hits; AID 2796; in the data active = activation above about 47%;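 note: 0% = vehicle wells and 100% = reference agonist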
Target sequence (P35869 whole entry, looked up): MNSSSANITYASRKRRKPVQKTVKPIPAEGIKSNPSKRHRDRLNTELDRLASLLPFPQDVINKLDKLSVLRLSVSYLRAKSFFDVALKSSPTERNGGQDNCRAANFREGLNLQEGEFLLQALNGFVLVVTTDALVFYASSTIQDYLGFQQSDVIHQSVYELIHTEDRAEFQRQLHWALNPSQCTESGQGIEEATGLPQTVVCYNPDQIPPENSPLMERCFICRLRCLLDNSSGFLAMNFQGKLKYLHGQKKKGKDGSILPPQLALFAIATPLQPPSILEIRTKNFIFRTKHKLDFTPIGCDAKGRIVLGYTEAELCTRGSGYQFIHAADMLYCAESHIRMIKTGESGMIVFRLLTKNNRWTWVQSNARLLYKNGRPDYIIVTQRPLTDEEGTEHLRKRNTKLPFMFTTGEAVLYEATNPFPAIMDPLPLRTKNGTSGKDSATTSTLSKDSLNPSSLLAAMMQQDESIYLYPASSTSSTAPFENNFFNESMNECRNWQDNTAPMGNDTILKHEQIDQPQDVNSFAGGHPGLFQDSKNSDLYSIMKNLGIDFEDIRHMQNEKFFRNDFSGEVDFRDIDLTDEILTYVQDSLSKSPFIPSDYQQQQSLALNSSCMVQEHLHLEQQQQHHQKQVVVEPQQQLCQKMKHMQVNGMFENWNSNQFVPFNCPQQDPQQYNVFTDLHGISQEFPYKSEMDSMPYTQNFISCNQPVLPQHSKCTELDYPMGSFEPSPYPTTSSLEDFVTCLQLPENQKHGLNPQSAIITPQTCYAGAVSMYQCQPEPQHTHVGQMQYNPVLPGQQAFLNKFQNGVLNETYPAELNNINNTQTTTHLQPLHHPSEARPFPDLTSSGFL
FXN GAA850 act: frataxin GAA850 promoter activation; 360,000 compounds, 0.56% hits; AID 540364; HEK293 lucGAA850 FXN promoter luciferase reporter, 24 h; percent of 10 µM SAHA response; activation, % at 6 µM;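 active = activation above the average of all compounds screened plus 3 SD, cutoff fixed separately per campaign, cut at about 7.5% in these data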;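 note: 0% = DMSO wells and 100% = 10 µM SAHA wells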
HSF1 activator: increases HSF-1 driven luciferase reporter signal | NIH3T3-HGL HSF-1 luciferase reporter, MG132, 8 h; 100% = twice DMSO control signal | 300,000 compounds, 1.7% hits | activation, % at 9 µM | AID 504408;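 active = mean replicate activation of at least 50% with a set share of replicates each reaching 50%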;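 note: 0% = median of the neutral control wells and 100% = twice that signal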
HSF1 inh: HSF1 inhibition | NIH3T3-HGL HSE-luciferase, MG132-induced, luminescence 8 h; hits give low values | activity change, negative = inhibition, % at 7.5 µM (by protocol) | 300,000 compounds, 0.77% hits | AID 2098;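 active = more than half of replicate wells show activity change below -50%, luminescence cut by over half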;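 note: luciferase reports HSF-1 transcriptional activity via heat shock element; 0% = median of DMSO wells and -100% = zero luminescence signal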
GAA30 counter: GAA30 FXN promoter activation counter-screen | shares compounds with FXN GAA850 act | HEK293 lucGAA30 FXN promoter luciferase, 24 h; DMSO = 0%, 5 µM ipriflavone = 100% | activation, % at 6 µM | 1,900 compounds, 66% hits;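 active = mean activation above the mean of solvent-only control wells plus 3 SD, cut at about 22% in these data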;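 note: counterscreen of GAA850 promoter hits where activity marks nonselective or luminescence artifacts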
GAA850 confirm: GAA850 FXN promoter activation confirmation; shares compounds with FXN GAA850 act; HEK293 lucGAA850 FXN promoter luciferase reporter, 24 h; 100% = activation by SAHA; activation, % at 6 µM; 1,900 compounds, 86% hits;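 active = mean activation above a set limit taken from the primary screen, cut at about 8% in these data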;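 note: 0% = DMSO wells and 100% = 10 µM SAHA wells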
* marks the source's active call; other numbers are inactive results; ? = inconclusive; . = not tested or not shown; ! = not confirmed by another sample. Compounds with a hit are over-represented: about 4.6% of the library has one in this group of screens.

SMILES | AHR act | FXN GAA850 act | HSF1 activator | HSF1 inh | GAA30 counter | GAA850 confirm
CC(=O)c1cnc2cc(-c3ccc(C)cc3)nn2c1C | 15 | 11* | -6 | -5 | 128* | 42*
CC(=O)Nc1c(C)nn(-c2ccc([N+](=O)[O-])cc2)c1C | 1 | 1 | -14 | 4 | . | .
Cc1cc(C)c2cc(CN(CCO)C(=O)Nc3ccc(F)cc3)c(=O)[nH]c2c1 | 4 | 0 | -13 | -5 | . | .
COc1cc(/C=N/N=C(N)N)ccc1OCc1ccc(Cl)cc1 | 5 | 0 | -43 | -38 | . | .
O=C(Nc1ccc(Cl)cc1)C1CCCCN1S(=O)(=O)c1ccccc1 (stereo unspecified) | 11 | 7.9* | . | . | 24* | 8.3*
Cc1ccc(CNC(=O)c2ccc(Br)o2)cc1 | 1 | 1 | 10 | 0 | . | .
CNC(=S)N(Cc1cccs1)Cc1cc2ccc(OC)cc2[nH]c1=O | -5 | 0 | 21 | -4 | . | .
COc1cccc(-c2cnc3c(NC=O)cc(-c4ccc(N5CCN(C)CC5)cc4)cn23)c1 | . | 8.8* | . | . | 83* | 40*
CC(C)(C)C(=O)Nc1nc2cc3c(cc2s1)OCO3 | 21 | 3 | 40 | 26 | . | .
O=C(/C=C/c1ccc([N+](=O)[O-])cc1)c1ccccc(=O)c1O | . | 9.5* | . | . | -101 | -26
CCOC(=O)c1cnn2c(C)cc(-c3ccc(F)cc3)nc12 | 1 | 8.3* | ? | 24 | 112* | 37*
C=CCNc1nc2c(c(=O)n(C)c(=O)n2C)n1Cc1ccc(F)cc1 | -2 | 11* | 9 | 6 | -4 | 1
C#CCn1c(=NC(=O)c2cccs2)sc2cccc(OC)c21 | 22 | 4 | 4 | 16 | . | .
Cc1ccc(-c2nn(-c3ccccc3)cc2/C=N/NS(=O)(=O)c2ccccc2)cc1 | 3 | 8.4* | 43 | 15 | 81* | 23*
Cc1cc(C)n2nc(/C(C#N)=C/c3ccccn3)c(C#N)c2n1 | 6 | 16* | 99* | 71 | 32* | 37*
Cc1cccc2cc(CN(C(=O)c3cnccn3)C3CCCCC3)c(Cl)nc12 | -1 | 7.6* | -1 | 6 | 11 | 5
OCC1OC(n2cnc3c(NC4CCCCC4)ncnc32)C(O)C1O (stereo unspecified) | 1 | 9.6* | -1 | -2 | 37* | 17*
CCCN1Cc2cccc(C(=O)NC(CC(=O)OCC)c3ccc(C)cc3)c2C1=O (stereo unspecified) | 3 | 2 | 3 | 3 | . | .
CC(=O)Nc1ccc(NC(=O)C2(C)CC2(Cl)Cl)cc1 (stereo unspecified) | -2 | 0 | -51 | -44 | . | .
Cc1cc(C(=O)Nc2ccc(Cl)cc2)on1 | 23 | 2 | 18 | 11 | . | .
Cc1ccc(C2CCN(C(=S)NC3CCCCC3)C2)cc1 (stereo unspecified) | 4 | -2 | -14 | -2 | . | .
CCOC(=O)c1c(NC(=O)CSc2nnc(-c3c[nH]c4ccccc34)n2CCOC)sc2c1CCCCC2 | 3 | 17* | -15 | -18 | 5 | 8.2*
Cc1cc(C(F)(F)F)nc(NNc2nc(C)cc(C(F)(F)F)n2)n1 | . | 1 | . | . | . | .
O=C(c1cc(COc2ccc(F)cc2Cl)on1)N1CCSCC1 | -5 | 10* | 84* | 33 | 110* | 44*
COc1ccc(Cl)cc1C(=O)OCC(=O)c1ccc[nH]1 | 1 | 0 | . | . | . | .
SMILES | AHR act | FXN GAA850 act | HSF1 activator | HSF1 inh | GAA30 counter | GAA850 confirm
CC(C)(C)n1nc(-c2ccc(Cl)cc2)c2c(N)ncnc21 | 4 | 11* | -36 | -29 | 64* | 6
COc1ccc(COC(=O)C2=C(C)NC(=O)NC2c2ccc(F)cc2)cc1 (stereo unspecified) | 5 | -2 | 11 | -6 | . | .
c1ccc(-c2n[nH]c(-c3ccccn3)n2)nc1 | 12 | 7.7*! | 9 | 4 | 102* | 27*
O=C(N/N=C\c1cccc(Cl)c1)c1n[nH]c2c1CCCC2 | 32 | 10* | 11 | 2 | 73* | 20*
CC1CCCCC1NC(=O)C1CC(=O)N(Cc2ccccc2)C1 (stereo unspecified) | -2 | 1 | 3 | -10 | . | .
COc1ccnc(NCc2ccc(Cl)cc2)c1C#N | -3 | 10* | 18 | 19 | 55* | 20*
C/C(=N\NC(=O)COc1ccc(C(C)(C)C)cc1)c1cc2ccccc2o1 | 44 | 9.5* | 14 | 8 | 105* | 39*
CC(=O)Nc1nnc(-c2ccco2)o1 | 1 | 1 | 3 | -5 | . | .
COc1cccc(C2CC(c3ccc(Br)cc3)=NN2C(=O)c2ccncc2)c1OC (stereo unspecified) | -3 | -1 | 11 | 2 | . | .
CC(C)(C)c1ccc(C(=O)O)c(C(=O)c2ccccc2)c1 | -1 | -1 | -3 | 3 | . | .
COc1ccc(C(=O)/C=C/c2ccccc2OC)c(OC(=O)c2ccc([N+](=O)[O-])cc2)c1 | 34 | 4 | ? | 33 | . | .
CS(=O)(=O)c1ccc(C(=O)OCc2nnc(-c3ccccc3)o2)cc1[N+](=O)[O-] | . | 8.5* | 225* | 178 | -17 | 70*
COCCCN1C(=O)C(=O)/C(=C(/O)c2ccc(C)cc2)C1/C=C/c1ccccc1 (stereo unspecified) | -1 | 1 | -3 | 5 | . | .
C=CCn1c(O)c(N=Nc2ccccc2)c2ccccc21 | 38 | 0 | -16 | 2 | . | .
COc1ccc(-c2cc(C(F)(F)F)nc(S(=O)(=O)CCCC(=O)Nc3cccc(O)c3)n2)cc1OC | . | 9.3* | 260* | 186 | 40* | 32*
COc1ccccc1N(C)S(=O)(=O)c1ccc(Cl)c(C(=O)NCC2(N(C)C)CCCCC2)c1 | 1 | 12* | -1 | 2 | 25* | 4
O=S(=O)(Nc1cccc(-c2cn3cccnc3n2)c1)c1ccccc1 | 8 | 5 | -8 | 1 | . | .
c1cnc2c(SCc3ccc(-c4nnco4)cc3)cccc2c1 | 0 | 8.4* | 39 | 11 | 74* | 27*
Cc1ccc(S(=O)(=O)NCC(=O)OCC(=O)N(Cc2ccccc2)C(C)(C)C)cc1 | 2 | -1 | 15 | 0 | . | .
CCOc1ncccc1C(=O)Nc1nnc(C)s1 | -3 | 3 | -10 | -9 | . | .
O=S(=O)(c1ccc2nc(Cc3ccccc3)[nH]c2c1)N1CCOCC1 | -2 | 0 | -16 | -4 | . | .
CCOc1ccc(Nc2ncnc3c2cnn3-c2ccccc2)cc1 | -3 | 13* | 19 | 7 | 67* | 21*
c1ccc(CNc2nc(NCc3ccccc3)c3sccc3n2)cc1 | . | 10* | . | . | 46* | 17*
CCOC(=O)N(C)c1c(CC)nc2c(OCc3ccc(OC(F)F)cc3)cccn12 | . | -5 | . | . | . | .
O=C1[C@H]2[C@@H](c3ccc(F)cc3)N3C(=O)N(c4ccc(Br)cc4)C(=O)[C@@]3(Cc3ccccc3)[C@H]2C(=O)N1C1CCCCC1 | -1 | 9.1* | -8 | -5 | 21 | 7
CCN(CC)S(=O)(=O)c1ccc(C(=O)OCCN2C(=O)c3cccc4c(N5CCOCC5)ccc(c34)C2=O)cc1 | 4 | 8.5* | 1 | -2 | 21 | 6
